What all share (assay): NCI-60 one-dose screen, 48 h (100 = growth as untreated, 0 = no growth, -100 = all killed)
Assay [1] concerns HCT-15 colon. The conditions noted are these: 10 µM unless noted.
In assay [2] the test system is HT29 colon. Conditions: 10 µM unless noted.
Assay [3] concerns SNB-75 CNS. Conditions: 10 µM unless noted.
Assay [4] deals with SNB-19 CNS. The conditions noted are these: 10 µM unless noted.
Assay [5] concerns U251 CNS. Conditions: 10 µM unless noted.
Assay [6] has as its system PC-3 prostate. The conditions noted are these: 10 µM unless noted.
Assay [7] has as its system SK-MEL-5 melanoma. Conditions: 10 µM unless noted.
For assay [8], the system named is UACC-62 melanoma. The conditions noted are these: 10 µM unless noted.
The subject of assay [9] is LOX IMVI melanoma. The conditions noted are these: 10 µM.
For assay [10], the system named is SK-MEL-28 melanoma. The conditions noted are these: 10 µM unless noted.
The subject of assay [11] is SK-MEL-2 melanoma. Conditions: 10 µM unless noted.
The test system of assay [12] is EKVX NSCLC. The conditions noted are these: 10 µM unless noted.
The subject of assay [13] is SN12C renal. The conditions noted are these: 10 µM unless noted.
For assay [14], the system named is UO-31 renal. The conditions noted are these: 10 µM unless noted.
The test system of assay [15] is TK-10 renal. The conditions noted are these: 10 µM unless noted.
Assay [16] relates to ACHN renal. The conditions noted are these: 10 µM unless noted.
For assay [17], the system named is CAKI-1 renal. Conditions: 10 µM unless noted.
The test system of assay [18] is A498 renal. Conditions: 10 µM unless noted.
Assay [19] relates to CCRF-CEM leukemia. The conditions noted are these: 10 µM unless noted.
For assay [20], the system named is MOLT-4 leukemia. Conditions: 10 µM unless noted.

About 83,000 compounds went through this panel and 20% of them were active in at least one assay; those are over-represented in the sample as a whole.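 Treatment: one concentration, 48 hours, 96-well format. Scoring: percent growth, with anything below 10 considered active.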 Unmarked numbers belong to inactive results. The source made the active and inactive calls.

As for `Clc1ncnc2nc[nH]c12`, the growth is 96.4% in [1]; 107% in assay [2]; 82.9% in assay [3]; 96.4% in [4]; 103% in [5]; 96.4% in [6]. For the same compound, the growth in [7] is 98.9%; in [8], 91.1%; in [9], 95.1%; in assay [10] it was 99.8%; in [11] it was 118%; in assay [12] it was 101%. Further, the growth was 93.4% in assay [13]; 77.2% in assay [14]; 107% in assay [15]; 96.2% in [16]; 108% in assay [17]; 101% in assay [18]. Also, the growth in [19] was 103%; in assay [20], 100%.

On to `OC1Cc2ccccc2C1`, for which the growth in assay [1] was 93.3%; in assay [2], 100%; in assay [3], 93.6%; in assay [4] it was 100%; in assay [5], 105%; in assay [6], 95.4%. For the same compound, the growth is 101% in assay [7]; 95.6% in assay [8]; 93.3% in assay [9]; 102% in [10]; 107% in [11]; 99.9% in assay [12]. The growth in [13] was 104%; in assay [14], 97.5%; in assay [15], 95.9%; in [16], 98.3%; in [17], 103%; in assay [18], 82.9%. Besides, the growth in assay [19] is 98.1%; in assay [20], 98.9%.

`NC(=O)N1CCOCC1`: the growth in [1] was 106%; in [2], 92.4%; in assay [3], 66%; in assay [4], 101%; in assay [5], 107%; in assay [6] it was 87.1%. For the same compound, the growth was 105% in [7]; 104% in [8]; 107% in assay [9]; 106% in [10]; 105% in assay [11]; 108% in [12]. Besides, the growth in assay [13] is 109%; in assay [14], 79.8%; in [15], 92.4%; in assay [16] it was 110%; in [17], 115%; in [18], 92.7%. Also, the growth is 88.9% in assay [19] and 93.7% in assay [20].

With `Oc1cc2ccccc2c(-c2c(O)c(O)cc3ccccc23)c1O`, the growth in [1] was 28.2%; in assay [2], 45.3%; in assay [3], 41.5%; in [4], 41.5%; in [5], 33.9%; in assay [6], 14.7%. Moreover, the growth in assay [7] is 33.4%; in assay [8] it was 27.9%; in [9], 14.5%; in assay [10] it was 53.2%; in [11], 5.57% (active); in assay [12] it was 35.9%. Further, the growth in assay [13] is 49.3%; in assay [14], 13.7%; in assay [15] it was 19.4%; in assay [16], 23.2%; in [17] it was 19.1%; in assay [18], 59.1%. Also, the growth was -12.5% (active) in [19] and 30.6% in assay [20].

Turning to `CN1CCCN(C(c2ccccc2)c2ccc(Cl)cc2)CC1` (stereo not given), the growth in [1] is 85.9%; in assay [2], 86.6%; in assay [3], 59%; in [4] it was 117%; in [5] it was 97.2%; in assay [6], 86.5%. Moreover, the growth in assay [7] was 94.8%; in assay [8], 106%; in assay [9], 89.4%; in assay [10], 103%; in [11] it was 117%; in [12] it was 94.8%. In addition, the growth in assay [13] was 101%; in assay [14], 76.3%; in assay [15], 78.3%; in [16], 98.7%; in [17], 77.5%; in [18], 56.1%. The results for the growth in [19] and in assay [20] were 103% and 89.5%, respectively.

On to `c1ccc(-c2ccc3ccccc3c2)cc1`, for which the growth is 107% in assay [1]; 80.8% in [2]; 107% in assay [3]; 100% in [4]; 92.7% in [5]; 90.8% in assay [6]. The growth in assay [7] was 96.4%; in [8], 95.4%; in assay [9], 95.7%; in assay [10], 107%; in [11] it was 76.6%; in assay [12], 103%. The growth was 96.1% in [13]; 85.2% in assay [14]; 97.7% in assay [15]; 88.9% in assay [16]; 97.9% in assay [17]; 84% in assay [18]. For the same compound, the growth in assay [19] was 99.6%; in assay [20] it was 80.8%.

In the case of `CCOC(=O)/C(C#N)=C\c1c[nH]c2ccccc12`, the growth was 93.8% in [1]; 105% in assay [2]; 85.9% in assay [3]; 97.6% in assay [4]; 98.1% in [5]; 99.1% in assay [6]. Also, the growth in assay [7] is 106%; in assay [8], 85.2%; in assay [9], 93.2%; in [10] it was 206%; in assay [11] it was 105%; in [12] it was 75.7%. Also, the growth was 90.5% in assay [13]; 69.6% in [14]; 221% in [15]; 85.1% in [16]; 30.8% in assay [17]; 153% in assay [18]. Also, the growth is 108% in assay [19] and 81.6% in assay [20].

For `Cc1[nH]n(-c2ccccc2)c(=O)c1C=NC(=S)C(N)=S`, the growth in assay [1] is 99.3%; in [2], 111%; in [3] it was 87.5%; in [4], 96.8%; in assay [5] it was 100%; in assay [6], 85.8%. The growth in assay [7] was 99.3%; in [8] it was 93%; in [9], 99.7%; in [10], 110%; in [11], 109%; in assay [12], 103%. For the same compound, the growth was 105% in [13]; 85.2% in assay [14]; 125% in [15]; 100% in assay [16]; 97.2% in assay [17]; 93.8% in [18]. In addition, the growth was 94.1% in [19] and 102% in assay [20].

The values are drawn from PubChem BioAssay (NCI).
